Most compounds without a hit are left out; they make up all but 3.6% or so of the library.
Nrf2 block = blocks Nrf2 signaling. AID 504444. 360,000 compounds, 2.1% hits. Potency, µM (doses to about 46 µM), without a hit: at the top dose activity change, negative = inhibition, hits mostly inhibitors. A549 ARE-Fluc reporter, luciferase luminescence, 18-24 h; note: % is set by controls: 0 for no effect and ±100 for the full control effect; nearly all actives have a fitted effect of over 60% in size
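Quantitative HTS in A549 cells stably bearing an antioxidant response element-firefly luciferase construct. Inhibition of Nrf2-driven transcription was scored by luminescence after 18-24 h of compound exposure at 37 °C.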
Nrf2 ARE act = activates Nrf2 signaling. AREc32 ARE-luciferase reporter (MCF7-derived line), luminescence, 24 h. Potency, µM (highest dose often 46.1 µM), for inactives: at the top dose activation, most hits filed as activators. 410,000 compounds, 0.31% hits. AID 624171; note: % of control where 0% means no effect; nearly all actives have a fitted effect of over 65% in size
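Each well held 1000 AREc32 cells, which were incubated with compound for 24 hr at 37 deg C after overnight attachment, and ARE reporter activity was quantified by firefly luciferase luminescence.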
HepG2 tox-1 = kills HepG2 cells in TGF-b inhibitor counter-screen | AID 588856 | 410,000 compounds, 0.76% hits | Potency, µM (series often up to 46.1 µM), without a hit: at the top dose activity change, negative = cytotoxicity, hits mostly cytotoxic | HepG2 CAGA-GFP viability, ATP luminescence, 18 h
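HepG2 CAGA-GFP cells (1000/well, DMEM with 1% FBS) received compound, then TGF-beta at 500 pg/mL final, and were incubated 18 hours at 37 degrees C. Viability was read by CellTiter-Glo luminescence. Media-only wells were set as complete cell-killing and DMSO as no toxicity.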
TGFb SMAD3 inh = TGF-b pathway inhibition; HepG2 CAGA-GFP TGF-b/SMAD3 reporter, GFP fluorescence, 18 h; TGF-beta stimulated, 500 pg/mL final; Potency, µM (top dose mostly 46.1 µM), without a hit: top-dose activity, negative = inhibition, hits mostly inhibitors; 410,000 compounds, 1.2% hits; AID 588855; note: % is set by controls: 0 for no effect and ±100 for the full control effect; nearly all actives have a fitted effect of over 65% in size
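First, reporter cells (HEPG2 CAGA-GFP) rested 2 h at 37 degrees C. Next, compounds were pinned in and TGF-beta added to 500 pg/mL final. After 18 h, GFP was imaged per cell and summed per well.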
A549 tox = A549 cytotoxicity, counter-screen for Nrf2 inhibitors; Potency, µM (highest dose often 46 µM), for the others: at the top dose activity change, negative = cytotoxicity, actives largely listed as inhibitors; 390,000 compounds, 0.16% hits; A549 ARE-Fluc cells, CellTiter-Fluor viability, 18-24 h; note: % is set by controls: 0 for no effect and ±100 for the full control effect
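A549 ARE_Fluc cells in 5% FBS OPTI-MEM were exposed to compounds in concentration-response for 18-24 h at 37 deg C. Viability was read by CellTiter-Fluor fluorescence (Ex 405/Em 525) after 30 min, before the luciferase read.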
TGFb confirm = TGF-b pathway inhibition, cherry-pick retest | shares compounds with TGFb SMAD3 inh | HepG2 CAGA-GFP TGF-b reporter, GFP fluorescence, 18 h; cells stimulated with TGF-beta, 500 pg/mL | Potency, µM (series often up to 46.1 µM), for inactives: at the top dose activity, negative = inhibition, actives largely listed as inhibitors | 1,600 compounds, 63% hits | AID 720534; note: % is set by controls: 0 for no effect and ±100 for the full control effect; nearly all actives have a fitted effect of over 65% in size
HepG2 tox-2 = HepG2 cytotoxicity, TGF-b inhibitor counterscreen | 1,600 compounds, 27% hits | HepG2 CAGA-GFP viability, ATP luminescence, 18 h; cells stimulated with TGF-beta, 500 pg/mL | Potency, µM (titrated, usually from 46.1 µM), for inactives: at the top dose activity, negative = cytotoxicity, most hits filed as inhibitors | AID 720535 | shares compounds with TGFb SMAD3 inh; note: % is set by controls: 0 for no effect and ±100 for the full control effect; nearly all actives have a fitted effect of over 70% in size
TGFb CCL64 inh = orthogonal confirmation of TGF-b inhibitors in CCL64 cells; Potency, µM (top dose mostly 46.1 µM), for the others: top-dose activity, negative = inhibition, hits mostly inhibitors; CCL64 CAGA-GFP reporter, TGF-b stimulated, GFP fluorescence, 18 h; shares compounds with TGFb SMAD3 inh; 1,600 compounds, 41% hits; note: nearly all actives have a fitted effect of over 65% in size
TGFb COP inh = validation of TGF-b inhibitors in HepG2 COP promoter reporter | AID 720537 | HepG2 COP-GFP TGF-b reporter, GFP fluorescence, 18 h; cells stimulated by added recombinant TGF-beta | Potency, µM (top dose mostly 46.1 µM), inactives show top-dose activity, negative = inhibition, usual class: inhibitors | 1,600 compounds, 3% hits | shares compounds with TGFb SMAD3 inh; note: nearly all actives have a fitted effect of over 70% in size
* = called active by the depositor; ? = inconclusive; / = no result shown. Calls come from the whole dose curve; as a rule, active = well fitted curve in the direction sought with a large enough effect; inconclusive = small, poorly fitted or top-dose-only effect, or another doubt; inactive = no such curve, though single readings can be large; an effect the other way counts as inactive or inconclusive. Potency is the fitted concentration of half-maximal effect.

SMILES | Nrf2 block | Nrf2 ARE act | HepG2 tox-1 | TGFb SMAD3 inh | A549 tox | TGFb confirm | HepG2 tox-2 | TGFb CCL64 inh | TGFb COP inh
COc1ccccc1C(O)(C(=O)NN(C(=O)c1ccccc1)c1ccccc1C)c1cccs1 (centres undefined) | 1% | -1% | -62% | 2% | 9% | / | / | / | /
COC(=O)c1ccc(COC(=O)c2ccc(CS(=O)(=O)c3ccc(C)cc3)cc2)cc1 | -17% | 0% | -42% | 0% | -5% | / | / | / | /
N#Cc1nc(-c2ccco2)oc1N1CCN(c2ccccc2)CC1 | ? | 1% | 1% | 9% | -3% | / | / | / | /
O=S(=O)(Nc1ccc(C(O)(C(F)(F)F)C(F)(F)F)cc1)c1cccc2cccnc12 | / | 0% | -30% | 18µM* | / | 15µM* | -21% | -25% | 40%
CCOC(=O)N(C)c1c(CC)nc2c(OCc3ccc(C(F)(F)F)cc3)cccn12 | / | 4% | -12% | ? | / | ? | -19% | 4% | 0%
Cc1ccccc1C(=O)Nc1ccccc1C(=O)N/N=C\c1ccco1 | 6% | ? | -19% | -8% | 11% | / | / | / | /
CC(/C=N/NC(=O)c1ccccn1)=C\c1ccco1 | 15% | ? | -44% | -17% | 40% | / | / | / | /
Cc1ccc(C(=O)Nc2ccc(NC(=O)c3cccs3)cc2)cc1[N+](=O)[O-] | 15% | -1% | 4% | -6% | -8% | / | / | / | /
COc1cc2ccccc2cc1C(=O)Nc1ccc(Cc2ccncc2)cc1 | ? | 6% | -17% | ? | -20% | 8.2µM* | ? | 12µM* | 43%
COC(=O)[C@@]1(Cc2ccc(OC)cc2)[C@H]2c3cc(C(=O)N4CCCC4)n(Cc4c(CO)[nH]cc(C)c4=O)c3C[C@H]2CN1C(=O)c1ccccc1 | -9% | 1% | -1% | ? | -9% | -14% | -1% | 0% | -3%
COc1cc2oc(=O)cc(-c3ccc(-c4ccc(O)cc4)cc3)c2c(OC)c1OC | -26% | 1% | -14% | 11µM* | 1% | 18µM* | ? | ? | 70%
COc1ccccc1-c1cc(C(F)(F)F)nc(S(=O)(=O)CCCC(=O)N2CCOCC2)n1 | ? | ? | -126% | 2.2µM* | -7% | 1.8µM* | 21µM* | 4.1µM* | ?
Cc1cccc(NCc2ccc(O)c3ncccc23)c1C | -7% | 4% | -12% | 11µM* | -2% | 10µM* | -23% | ? | 14%
NC(=O)NOCc1ccc(Cl)cc1Cl | 0% | 2% | 2% | 14% | 4% | / | / | / | /
Cc1ccccc1OCC(O)CNC1CCC(NCC(O)COc2ccccc2C)CC1 (centres undefined) | 22% | -4% | 1.8µM* | 5.6µM* | 0% | 4.6µM* | 5.2µM* | ? | ?
Cc1cc(C)c2c(c1)cc(C)c1nnc(SCC(=O)Nc3ccc(S(=O)(=O)N4CCCCC4)cc3)n12 | -10% | 3% | 13% | ? | 2% | 18µM* | -12% | -22% | 0%
COc1ccccc1NC1=C(Cl)C(=O)N(c2ccccc2)C1=O | 0% | 6% | 11% | 12% | 0% | / | / | / | /
CCSc1ccc([C@@H]2[C@@H]3C(=O)N(CC)C(=O)[C@@H]3[C@]3(C(=O)OC)CCCN23)cc1 | -13% | 5% | -21% | ? | -4% | ? | 4% | -11% | 0%
O=C1[C@@H](Oc2ccccc2)[C@@H](c2cnc3ccccc3c2)N1c1ccccc1 | -1% | 4% | -22% | 11µM* | -10% | 21µM* | -8% | 16µM* | -8%
Cc1cccc(C)c1N(CC(O)Cn1c2ccccc2c2ccccc21)S(C)(=O)=O (centres undefined) | ? | 1% | -69% | 10µM* | -12% | 23µM* | ? | 23µM* | 63%
O=C(NCC1CC1)c1ccc(Nc2nc3ccc(Br)cc3[nH]2)cc1 | 6% | 0% | -27% | 10µM* | -3% | ? | ? | ? | 52%
CC(C)(C)S(=O)(=O)/C(C#N)=N/Nc1ccc(Cl)cc1 | 10µM* | 7% | -33% | ? | ? | 13µM* | ? | ? | 49%
COc1ccccc1C(=O)Nc1cccc(NC(=O)c2ccccc2OC)n1 | 0% | 2% | -26% | -45% | 2% | / | / | / | /
COc1ccc(NC(=O)C2CCCN(S(=O)(=O)c3ccc4c(c3)CC(C)N4C(C)=O)C2)cc1 (centres undefined) | ? | 0% | -2% | 0% | -2% | / | / | / | /
NC(Cc1ccc(F)cc1)c1csc(Nc2ccc(C(F)(F)F)cn2)n1 (centres undefined) | / | -2% | -111% | 10µM* | / | ? | ? | ? | -27%
SMILES | Nrf2 block | Nrf2 ARE act | HepG2 tox-1 | TGFb SMAD3 inh | A549 tox | TGFb confirm | HepG2 tox-2 | TGFb CCL64 inh | TGFb COP inh
Cc1ccc(NC(=O)CS(=O)(=O)c2nc(-c3ccc(C)cc3)cn2-c2ccc(C)cc2)cc1 | ? | 6% | -17% | -17% | 0% | / | / | / | /
CC(OC(=O)CNC(=O)c1sc2ccccc2c1Cl)c1ccccc1 (centres undefined) | -13% | 0% | 46% | 47% | 6% | / | / | / | /
Cc1ccc(S(=O)(=O)Nc2cccc3c2O[C@H](CN(C)Cc2ccc(-c4ccccc4)cc2)[C@@H](C)CN([C@H](C)CO)C3=O)cc1 | ? | 7% | -23% | 10µM* | ? | 16µM* | -4% | ? | 40%
CCN1CCN(C(=O)c2cc(-c3ccc(Cl)s3)nc3ccccc23)CC1 | 7% | 7% | -45% | ? | -5% | / | / | / | /
CC(=O)OCC(=O)[C@@]12OC(C)(C)O[C@@H]1C[C@H]1[C@@H]3C[C@H](F)C4=CC(=O)C=C[C@]4(C)[C@@]3(F)[C@@H](O)C[C@@]12C | ? | -1% | 2% | 0% | -6% | / | / | / | /
CCN(CC)c1ccc(NS(=O)(=O)c2ccc(-c3cnc(C4CC4)o3)cc2)c(C)c1 | / | -1% | -22% | ? | -15% | / | / | / | /

High-throughput results from PubChem.
